Assay results reported in article PMC7862700, “An all-to-all approach to the identification of sequence-specific readers for epigenetic DNA modifications on cytosine”.

Assays:
Assay in all cases: DAPPL (digital affinity profiling via proximity ligation, sequencing); 10 mM Tris-HCl pH 7.5, 50 mM NaCl, 1 mM DTT, 4% glycerol, room temperature, 30 min; GST-TFs on glutathione beads, 16-mer random dsDNA library, 0.1% formaldehyde crosslink after washing; high values mean tight binding
Conditions in all cases: protein: recombinant; tags: N-terminal GST; dsDNA, one strand shown
ERF = biological target: T1, ERF (Homo sapiens, UniProt P50548 1-548)
T1 sequence: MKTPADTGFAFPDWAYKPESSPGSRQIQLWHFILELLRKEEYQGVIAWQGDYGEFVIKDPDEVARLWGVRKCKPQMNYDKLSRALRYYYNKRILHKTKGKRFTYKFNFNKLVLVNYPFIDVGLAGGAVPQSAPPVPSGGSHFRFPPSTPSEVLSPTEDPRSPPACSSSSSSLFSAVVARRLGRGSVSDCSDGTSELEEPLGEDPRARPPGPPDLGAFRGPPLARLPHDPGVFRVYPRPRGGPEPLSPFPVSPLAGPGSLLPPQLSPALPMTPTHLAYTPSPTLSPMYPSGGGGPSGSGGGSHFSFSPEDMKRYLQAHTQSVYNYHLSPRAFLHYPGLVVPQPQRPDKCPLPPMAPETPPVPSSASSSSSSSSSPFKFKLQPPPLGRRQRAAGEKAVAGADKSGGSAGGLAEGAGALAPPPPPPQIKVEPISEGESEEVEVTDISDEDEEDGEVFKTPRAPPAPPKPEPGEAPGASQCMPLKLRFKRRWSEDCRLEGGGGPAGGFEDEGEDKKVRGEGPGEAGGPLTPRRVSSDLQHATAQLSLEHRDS
Summary of the method: (§1)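 Beads coated with glutathione captured GST-fused human transcription factors that had been expressed in yeast, and the factors were then given DNA barcodes and pooled with a tag-only sample. The pools were incubated with 200 nmole of a random double-stranded 16-mer DNA library in Tris/NaCl/DTT/glycerol buffer for 30 min at room temperature, washed, crosslinked with 0.1% formaldehyde and proximity-ligated with BsaI/T4 ligase at 37 °C for 1 h. PCR amplification and Illumina NextSeq500 sequencing came last. Binding signal is each hexamer's read frequency for a factor divided by its frequency for the tag-only sample.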

ETV3L = biological target: T2, ETV3L (Homo sapiens, UniProt Q6ZN32 1-361)
T2 sequence: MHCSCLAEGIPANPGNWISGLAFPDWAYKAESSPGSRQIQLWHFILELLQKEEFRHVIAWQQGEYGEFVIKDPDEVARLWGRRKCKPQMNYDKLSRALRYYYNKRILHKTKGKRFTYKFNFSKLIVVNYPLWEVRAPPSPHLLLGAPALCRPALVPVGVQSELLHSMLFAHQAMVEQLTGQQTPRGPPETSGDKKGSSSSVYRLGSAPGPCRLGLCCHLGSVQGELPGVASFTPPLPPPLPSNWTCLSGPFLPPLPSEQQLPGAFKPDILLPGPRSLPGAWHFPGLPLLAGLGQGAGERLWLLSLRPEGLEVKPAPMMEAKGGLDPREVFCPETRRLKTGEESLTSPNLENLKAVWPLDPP
Summary of the method: as §1

ETS2 = biological target: T3, ETS2 (Homo sapiens, UniProt P15036 1-469)
T3 sequence: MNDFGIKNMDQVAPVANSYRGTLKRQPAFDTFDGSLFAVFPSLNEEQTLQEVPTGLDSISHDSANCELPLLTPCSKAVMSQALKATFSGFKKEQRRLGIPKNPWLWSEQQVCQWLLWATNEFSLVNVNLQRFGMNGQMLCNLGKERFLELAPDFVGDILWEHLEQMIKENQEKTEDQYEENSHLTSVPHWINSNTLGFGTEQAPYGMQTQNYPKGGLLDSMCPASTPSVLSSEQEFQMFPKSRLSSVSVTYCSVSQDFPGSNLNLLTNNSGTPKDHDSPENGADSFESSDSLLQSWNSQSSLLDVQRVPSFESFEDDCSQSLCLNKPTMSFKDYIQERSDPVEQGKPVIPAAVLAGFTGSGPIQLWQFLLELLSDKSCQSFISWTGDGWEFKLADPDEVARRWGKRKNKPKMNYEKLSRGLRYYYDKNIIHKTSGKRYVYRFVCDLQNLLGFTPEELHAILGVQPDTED
Summary of the method: as §1

SPDEF = biological target: T4, SPDEF (Homo sapiens, UniProt O95238 1-335)
T4 sequence: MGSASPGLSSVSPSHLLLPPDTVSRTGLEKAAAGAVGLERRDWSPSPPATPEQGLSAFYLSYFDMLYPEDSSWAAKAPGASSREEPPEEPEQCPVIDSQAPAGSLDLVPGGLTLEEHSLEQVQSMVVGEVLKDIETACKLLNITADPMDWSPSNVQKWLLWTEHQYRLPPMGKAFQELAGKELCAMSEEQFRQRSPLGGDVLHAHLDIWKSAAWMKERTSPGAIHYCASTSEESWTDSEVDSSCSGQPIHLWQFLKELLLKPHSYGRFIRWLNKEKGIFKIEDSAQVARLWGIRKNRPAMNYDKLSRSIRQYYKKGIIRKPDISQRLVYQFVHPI
Summary of the method: as §1

ETV7 = biological target: T5, ETV7 (Homo sapiens, UniProt Q9Y603 1-341)
T5 sequence: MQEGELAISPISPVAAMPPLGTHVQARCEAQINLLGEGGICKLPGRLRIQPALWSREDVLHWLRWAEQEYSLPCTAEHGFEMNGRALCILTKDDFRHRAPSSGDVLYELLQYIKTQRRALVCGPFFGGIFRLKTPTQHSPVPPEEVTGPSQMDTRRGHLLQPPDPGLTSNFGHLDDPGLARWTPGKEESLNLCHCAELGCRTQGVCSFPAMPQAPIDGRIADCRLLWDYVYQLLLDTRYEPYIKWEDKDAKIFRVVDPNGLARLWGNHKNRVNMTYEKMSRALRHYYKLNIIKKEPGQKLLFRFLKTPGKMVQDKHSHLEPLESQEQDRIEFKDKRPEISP
Summary of the method: as §1

ELF5 = biological target: T6, ELF5 (Homo sapiens, UniProt Q9UKW6-2 1-255)
T6 sequence: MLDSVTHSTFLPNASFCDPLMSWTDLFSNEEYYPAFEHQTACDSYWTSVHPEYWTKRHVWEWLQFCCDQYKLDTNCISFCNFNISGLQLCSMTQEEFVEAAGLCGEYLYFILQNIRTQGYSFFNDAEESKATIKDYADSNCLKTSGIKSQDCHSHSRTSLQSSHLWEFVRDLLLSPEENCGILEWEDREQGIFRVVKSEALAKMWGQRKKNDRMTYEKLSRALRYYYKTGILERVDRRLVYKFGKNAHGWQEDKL
Summary of the method: as §1

ETV3 = biological target: T7, ETV3 (Homo sapiens, UniProt P41162-2 1-143)
T7 sequence: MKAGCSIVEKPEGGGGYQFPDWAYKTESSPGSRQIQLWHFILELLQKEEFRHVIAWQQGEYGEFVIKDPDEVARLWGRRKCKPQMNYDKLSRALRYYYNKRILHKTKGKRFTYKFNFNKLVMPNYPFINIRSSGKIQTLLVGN
Summary of the method: as §1

ETV6 = ETV6 (Homo sapiens, UniProt P41212 1-452)
Summary of the method: as §1

Chain of ETV6 (P41212 whole entry): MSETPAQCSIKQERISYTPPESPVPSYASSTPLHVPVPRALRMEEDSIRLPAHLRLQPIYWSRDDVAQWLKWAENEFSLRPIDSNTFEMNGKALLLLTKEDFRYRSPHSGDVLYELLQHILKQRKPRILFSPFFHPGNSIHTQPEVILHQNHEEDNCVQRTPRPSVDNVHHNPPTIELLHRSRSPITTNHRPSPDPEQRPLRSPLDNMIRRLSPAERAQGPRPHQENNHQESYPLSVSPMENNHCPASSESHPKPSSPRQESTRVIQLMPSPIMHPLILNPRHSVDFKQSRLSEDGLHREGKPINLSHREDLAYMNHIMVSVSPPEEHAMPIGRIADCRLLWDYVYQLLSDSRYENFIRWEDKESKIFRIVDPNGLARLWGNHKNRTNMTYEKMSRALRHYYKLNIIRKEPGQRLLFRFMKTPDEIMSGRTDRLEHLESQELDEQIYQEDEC

Sequence | binding signal (ERF) | binding signal (ETV3L) | binding signal (ETS2) | binding signal (SPDEF) | binding signal (ETV7) | binding signal (ELF5) | binding signal (ETV3) | binding signal (ETV6)
TTTGGC | 1.29 fold enrichment (6-mer frequency, TF over GST control) | 1.23 fold enrichment (6-mer frequency, TF over GST control) | 1.18 fold enrichment (6-mer frequency, TF over GST control) | 1.12 fold enrichment (6-mer frequency, TF over GST control) | 1.24 fold enrichment (6-mer frequency, TF over GST control) | 1.18 fold enrichment (6-mer frequency, TF over GST control) | 1.21 fold enrichment (6-mer frequency, TF over GST control) | 1.26 fold enrichment (6-mer frequency, TF over GST control)
CGTTAT | 1.17 fold enrichment (6-mer frequency, TF over GST control) | 1.2 fold enrichment (6-mer frequency, TF over GST control) | 1.15 fold enrichment (6-mer frequency, TF over GST control) | 1.08 fold enrichment (6-mer frequency, TF over GST control) | 1.21 fold enrichment (6-mer frequency, TF over GST control) | 1.05 fold enrichment (6-mer frequency, TF over GST control) | 1.18 fold enrichment (6-mer frequency, TF over GST control) | 1.09 fold enrichment (6-mer frequency, TF over GST control)
CCTATT | 1.6 fold enrichment (6-mer frequency, TF over GST control) | 1.64 fold enrichment (6-mer frequency, TF over GST control) | 1.49 fold enrichment (6-mer frequency, TF over GST control) | 1.51 fold enrichment (6-mer frequency, TF over GST control) | 1.52 fold enrichment (6-mer frequency, TF over GST control) | 1.53 fold enrichment (6-mer frequency, TF over GST control) | 1.52 fold enrichment (6-mer frequency, TF over GST control) | 1.59 fold enrichment (6-mer frequency, TF over GST control)
AAAGGG | 1.09 fold enrichment (6-mer frequency, TF over GST control) | 1.09 fold enrichment (6-mer frequency, TF over GST control) | 1.13 fold enrichment (6-mer frequency, TF over GST control) | 1.04 fold enrichment (6-mer frequency, TF over GST control) | 1.09 fold enrichment (6-mer frequency, TF over GST control) | 1.19 fold enrichment (6-mer frequency, TF over GST control) | 1.18 fold enrichment (6-mer frequency, TF over GST control) | 1.1 fold enrichment (6-mer frequency, TF over GST control)
AAAATT | 1.48 fold enrichment (6-mer frequency, TF over GST control) | 1.49 fold enrichment (6-mer frequency, TF over GST control) | 1.4 fold enrichment (6-mer frequency, TF over GST control) | 1.26 fold enrichment (6-mer frequency, TF over GST control) | 1.5 fold enrichment (6-mer frequency, TF over GST control) | 1.29 fold enrichment (6-mer frequency, TF over GST control) | 1.31 fold enrichment (6-mer frequency, TF over GST control) | 1.33 fold enrichment (6-mer frequency, TF over GST control)
TGACAC | 1.3 fold enrichment (6-mer frequency, TF over GST control) | 1.22 fold enrichment (6-mer frequency, TF over GST control) | 1.24 fold enrichment (6-mer frequency, TF over GST control) | 1.11 fold enrichment (6-mer frequency, TF over GST control) | 1.28 fold enrichment (6-mer frequency, TF over GST control) | 1.19 fold enrichment (6-mer frequency, TF over GST control) | 1.21 fold enrichment (6-mer frequency, TF over GST control) | 1.19 fold enrichment (6-mer frequency, TF over GST control)
CGAAAC | 1.24 fold enrichment (6-mer frequency, TF over GST control) | 1.22 fold enrichment (6-mer frequency, TF over GST control) | 1.16 fold enrichment (6-mer frequency, TF over GST control) | 1.22 fold enrichment (6-mer frequency, TF over GST control) | 1.22 fold enrichment (6-mer frequency, TF over GST control) | 1.12 fold enrichment (6-mer frequency, TF over GST control) | 1.08 fold enrichment (6-mer frequency, TF over GST control) | 1.16 fold enrichment (6-mer frequency, TF over GST control)
